The term Inhibition denotes the change of the read-out against control, counted positive when it falls. A lower Inhibition goes with little suppression.

SMILES strings stand for the structures.

Common to all, as to type: functional
Assay [1] deals with Plasmodium falciparum. Nature of the assay: GSK_TCMDC: Inhibition of Plasmodium falciparum 3D7 in whole red blood cells, using parasite LDH activity as an index of growth. Test compounds present at 2uM.
Assay [2] relates to Plasmodium falciparum. Nature of the assay: GSK_TCMDC: Inhibition of Plasmodium falciparum Dd2 in whole red blood cells, using parasite LDH activity as an index of growth. Test compounds present at 2uM.
The subject of assay [3] is HepG2. The assay is described as follows: GSK_TCMDC: Percent inhibition of human HepG2 cell line. Test compounds present at 10uM.

Regarding `Cn1cccc1C(=O)C(=O)Nc1ccc(-c2ccc(-c3nc4cc(F)ccc4[nH]3)cc2)cc1`, the Inhibition in assay [1] is 92%; in assay [2] it was 33%; in assay [3], 44%.
With `CNC(=O)CSc1nnc(-c2ccc(C)cc2)c(-c2ccc(C)cc2)n1`, the Inhibition is 94% in assay [1], 49% in assay [2] and 2% in assay [3].
`CCCCCc1cnc2nc(N)nc(N)c2c1.O=S(=O)(O)CCO`: the values for the Inhibition in assay [1], in assay [2] and in assay [3] were 82%, 6% and 72%, respectively.
The corresponding values for `CC(=O)Nc1cccc(C(=O)Nc2ccc(-c3cccc(-c4nc5cc(F)ccc5[nH]4)c3)cc2)c1` are 96%, 8% and 90%.
Turning to `CC=CC1CCNC(C(O)c2ccnc3ccc(OC)cc23)C1` (stereo not drawn), the figures for the Inhibition in assay [1], in assay [2] and in assay [3] were 91%, 1% and 0%, respectively.
The corresponding values for `O=C(C1CCCCC1)N1CCOC(CCN2CCC(c3ccccc3)CC2)(c2ccc(Cl)c(Cl)c2)C1` (stereo not drawn) are 92%, 86% and 6%.
`CC(C)(C)c1ccc(S(=O)(=O)Nc2ccccc2N2CCOCC2)cc1`: the Inhibition in assay [1] came out at 90%; in assay [2], 60%; in assay [3] it was 11%.
Take `CCc1cc(I)c2c(c1)C(NCCCNc1cc(=O)c3ccccc3[nH]1)CCN2.CS(=O)(=O)O` (stereo not drawn): the Inhibition is reported as 89% in assay [1], 32% in assay [2] and 19% in assay [3].
In the case of `Cc1nc2ccc3ccc(CNc4ccc(C(=O)N[C@@H](CCC(=O)O)C(=O)N[C@@H](Cc5cccs5)C(=O)O)c(F)c4)cc3c2c(=O)[nH]1`, the figures for the Inhibition in assay [1], in assay [2] and in assay [3] were 97%, 96% and 43%, respectively.
Taken in the same sequence, the figures for `Nc1c(Cl)cc(C(O)CNCCCCCOCCc2ccc3occc3c2)cc1Cl` (stereo not drawn) were 99%, 74% and 0%.
The corresponding values for `O=C(Nc1cc(C(F)(F)F)cc(C(F)(F)F)c1)Nc1cc(C(F)(F)F)cc(C(F)(F)F)c1` are 97%, 100% and 5%.
The corresponding values for `COc1ccc2ccccc2c1C=NN=c1cc(C)[nH]c2cc(C(F)(F)F)ccc12` are 92%, 4% and 1%.
Turning to `COc1ccc(CCN2CCC(NCc3cccc(N(C)C)c3)CC2)cc1`, the Inhibition is on record as 98% in assay [1], 7% in assay [2] and 18% in assay [3].
Taken in the same sequence, the figures for `O=C(Nc1ccc(-c2cccc(-c3nc4ccccc4[nH]3)c2)cc1)Nc1ccc(Cl)c(Cl)c1` were 100%, 80% and 61%.
Taken in the same sequence, the figures for `COc1cccc(CCNCc2ccc(-c3cccc(CNC4CCCC4)c3)cc2)c1.O=C(O)C(F)(F)F` were 100%, 45% and 14%.
The corresponding values for `Cn1cccc1C(=O)Nc1cccc(-c2nn3ccccc3c2-c2ccnc(Nc3ccc4c(c3)OCCO4)n2)c1` are 95%, 27% and 12%.
Consider `O=C(CCn1cncn1)N1CCCC(c2[nH]c3ccccc3c2-c2ccncc2)C1` (stereo not drawn), for which the Inhibition was found to be 97% in assay [1], 79% in assay [2] and 1% in assay [3].
The corresponding values for `CCC(C(=O)Nc1ccccc1)n1nc(-c2ccc(C)c(S(=O)(=O)N3CCCCC3)c2)ccc1=O` (stereo not drawn) are 85%, 67% and 0%.
Turning to `Cc1nc(-c2ccc(-c3ccc(NC(=O)Nc4ccc(I)c(OCCN(C)C)c4)cc3)c(C)c2)no1.Cl`, the values for the Inhibition in assay [1], in assay [2] and in assay [3] were 100%, 92% and 47%, respectively.
The corresponding values for `Cl.O=C(Nc1ccc(C(=O)OCC2CCCN3CCCCC23)cc1)c1ccc(Cl)c(Cl)c1` (stereo not drawn) are 99%, 37% and 20%.
Taken in the same sequence, the figures for `O=C(N[C@H]1CCN(CCc2ccc(O[C@H]3CCNC3)c(Cl)c2)C1)c1ccc(Cl)c(Cl)c1.O=C(O)C(F)(F)F` were 100%, 0% and 26%.
The corresponding values for `O=C(Nc1cccc(N2CCC(NCc3cccnc3)CC2)c1)c1cccc(C(F)(F)F)c1` are 98%, 2% and 26%.
As for `COc1cc(F)c2ncc(Cl)c(CCN3CCC(NCc4ccc5c(c4)NC(=O)CS5)CC3)c2c1.Cl`, the Inhibition worked out at 100% in assay [1], 85% in assay [2] and 27% in assay [3].
The corresponding values for `CCOc1cc2c(cc1OCC)C(c1ccc(O)c(Cl)c1)NCC2.Cl` (stereo not drawn) are 98%, 98% and 6%.
The corresponding values for `O=C(NCCNc1ccnc2cc(Cl)ccc12)c1ccccc1F` are 99%, 98% and 30%.
Taken in the same sequence, the figures for `Cl.O=C1CSc2ccc(CNC3CCN(CCc4c(Cl)cnc5ccc(F)cc45)CC3)nc2N1` were 98%, 52% and 21%.
Consider `CC(C)c1cccc(OCC2CCN(c3ncc(C(=O)Nc4ccccc4)cc3Cl)CC2)c1`, for which the Inhibition in assay [1] worked out at 89%; in assay [2], 88%; in assay [3], 9%.
Taken in the same sequence, the figures for `O=S(=O)(c1ccc(OC(F)(F)F)cc1)C1CC2CCC(C1)N2S(=O)(=O)c1ccc(Cl)c(C(F)(F)F)c1` (stereo not drawn) were 100%, 95% and 1%.
`CN1C(C)(C)CC(NC(=O)c2ccc(-c3nc4cc(Cl)ccc4[nH]3)cc2)CC1(C)C`: the Inhibition came to 99% in assay [1], 36% in assay [2] and 23% in assay [3].
The corresponding values for `O=C(/C=C/c1ccc(C(F)(F)F)cc1)N1CCC(CCN2CCC(c3c[nH]c4ccccc34)CC2)CC1` are 100%, 77% and 70%.
The corresponding values for `Cc1ccc(NC(=O)NC2CCN(c3ccnc4cc(Cl)ccc34)CC2)cc1.O=C(O)C(F)(F)F` are 100%, 47% and 4%.

These data come from ChEMBL document CHEMBL1157539, “Thousands of chemical starting points for antimalarial lead identification” (Nature, 2010).
